Reference: PubChem BioAssay (NCATS)
“And” between values parts separate entries of the source, which are not always exact repeats. Equal entries are not always repeated. Results filed as inconclusive are left out. The source holds several records for some structures; these can differ, active in one and inactive in another. The source made the active and inactive calls. Unless noted, calls come from the whole dose curve; as a rule, active = well fitted curve in the direction sought with a large enough effect; inconclusive = small, poorly fitted or top-dose-only effect, or another doubt; inactive = no such curve, though single readings can be large; an effect the other way counts as inactive or inconclusive.

Assays:
WaGa = assay: qHTS assay to identify novel small-molecules to repurpose for Merkel cell carcinoma treatment (AID 1296009); settings: MCC and control cell lines, CellTiter-Glo viability, 72 h; series mostly up to 46 µM; note: % is set by controls: 0 for no effect and ±100 for the full control effect; nearly all actives have a fitted effect of over 60% in size
How it was run: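 CellTiter-Glo luminescence after 72 hr compound exposure at 37 degree celsius gave cell viability. Libraries NPC and MIPE were run as 8- and 11-point dose responses; RLUs normalized to DMSO (negative) and no-cell (cytotoxicity) controls.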

C33A = assay: Primary qHTS to identify gynecologic anti-cancer compounds using libraries of approved drugs and bioactive compounds (AID 1345084); settings: Gynecologic cancer cell panel viability, ATPlite luminescence, 48 h; series mostly up to 57.5 µM; note: % is set by controls: 0 for no effect and ±100 for the full control effect; nearly all actives have a fitted effect of over 55% in size
How it was run: (§1)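 Cytotoxicity screen measuring ATP content by luciferase luminescence. Each compound is applied at five concentrations for 48 h at 37 C with 5% CO2.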

CAOV3 = assay: as above; settings: Gynecologic cancer cell panel viability, ATPlite luminescence, 48 h; series mostly up to 57.5 µM
How it was run: as §1

CASKI = assay: as above; settings: Gynecologic cancer cell panel viability, ATPlite luminescence, 48 h; series mostly up to 57.5 µM
How it was run: as §1

Es-2 = assay: as above; settings: Gynecologic cancer cell panel viability, ATPlite luminescence, 48 h; series mostly up to 57.5 µM
How it was run: as §1

HeLa = assay: as above; settings: Gynecologic cancer cell panel viability, ATPlite luminescence, 48 h; series mostly up to 57.5 µM
How it was run: as §1

Hek293T = assay: as above; settings: Gynecologic cancer cell panel viability, ATPlite luminescence, 48 h, control line for the selectivity index; series mostly up to 57.5 µM
How it was run: as §1

JEG-3 = assay: as above; settings: Gynecologic cancer cell panel viability, ATPlite luminescence, 48 h; series mostly up to 57.5 µM
How it was run: as §1

OV90 = assay: as above; settings: Gynecologic cancer cell panel viability, ATPlite luminescence, 48 h; series mostly up to 57.5 µM
How it was run: as §1

PA-1 = assay: as above; settings: Gynecologic cancer cell panel viability, ATPlite luminescence, 48 h; series mostly up to 57.5 µM
How it was run: as §1

SKOV3 = assay: as above; settings: Gynecologic cancer cell panel viability, ATPlite luminescence, 48 h; series mostly up to 57.5 µM
How it was run: as §1

Tov-21-G = assay: as above; settings: Gynecologic cancer cell panel viability, ATPlite luminescence, 48 h; series mostly up to 57.5 µM
How it was run: as §1

Tov112D = assay: as above; settings: Gynecologic cancer cell panel viability, ATPlite luminescence, 48 h; series mostly up to 57.5 µM
How it was run: as §1

[1] = Drug repurposing screens with cells derived from glioblastoma tumor samples (AID 1345199); settings: GBM patient neurospheres viability, ATP luminescence, 48 h; note: nearly all actives have a fitted effect of over 40% in size; note: potency is the fitted concentration of half-maximal effect; for activity, negative = cell killing: % is set by controls: 0 for no effect and ±100 for the full control effect
How it was run: (§2)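 Primary testing used CD133+ neurospheres from four GBM patients, seven concentrations, 48 h exposure and ATP-based viability; confirmation added three slower-growing patient lines.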

astro = assay: as above; settings: viability, ATP luminescence, 48 h; series mostly up to 45.9 µM
How it was run: as §2

[2] = target: Nuclear receptor subfamily 1 group I member 2 (Rattus norvegicus) (UniProt Q9R1A7); assay: qHTS assay for small molecule activators of the rat pregnane X receptor (rPXR) signaling pathway (AID 651751; call rule not given here; note: 0% is about no effect); settings: rPXR reporter cells, luciferase (One-Glo), 24 h
Nuclear receptor subfamily 1 group I member 2 (Rattus norvegicus), sequence (Q9R1A7 whole entry, looked up): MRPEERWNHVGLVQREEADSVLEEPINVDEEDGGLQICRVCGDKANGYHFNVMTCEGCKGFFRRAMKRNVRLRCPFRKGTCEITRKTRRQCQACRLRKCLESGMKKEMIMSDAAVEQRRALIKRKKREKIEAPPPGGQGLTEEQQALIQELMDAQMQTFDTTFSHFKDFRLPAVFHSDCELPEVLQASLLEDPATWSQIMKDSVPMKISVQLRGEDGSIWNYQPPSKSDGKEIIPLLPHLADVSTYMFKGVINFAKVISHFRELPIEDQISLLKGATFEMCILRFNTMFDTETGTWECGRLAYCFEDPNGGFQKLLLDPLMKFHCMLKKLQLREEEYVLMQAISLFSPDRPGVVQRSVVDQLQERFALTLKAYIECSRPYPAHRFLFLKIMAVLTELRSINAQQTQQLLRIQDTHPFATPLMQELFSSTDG

[3] = qHTS assay for small molecule activators of the human pregnane X receptor (PXR) signaling pathway (AID 720659; call rule not given here; note: 0% is about no effect); settings: DPX-2 HepG2 CYP3A4-luciferase, 24 h; series mostly up to 92.3 µM
[4] = at 45.9 µM (top of the series), tumour line B
[5] = at 46 µM (top of the series), tumour line A
[6] = at 46.1 µM (top of the series), tumour line C
[7] = at 45.9 µM (top of the series), tumour line D

O=C1c2c(O)cccc2Cc2cccc(O)c21
inactive: Potency (WaGa) | Potency (C33A) | Potency (CAOV3) | Potency (CASKI) | Potency (Es-2) | Potency (HeLa) | Potency (Hek293T) | Potency (JEG-3) | Potency (OV90) | Potency (PA-1) | Potency (SKOV3) | Potency (Tov-21-G) | Potency (Tov112D) | activity, negative = cell killing [1, 4] -7.97% | activity, negative = cell killing [1, 5] -24.5% | activity, negative = cell killing [1, 6] -8.57% | Potency (astro) | max response [2] -0.627% | outcome [3]

O=C(O)[C@@H]1CSCN1
inactive: Potency (WaGa) | Potency (C33A) | Potency (CAOV3) | Potency (CASKI) | Potency (Es-2) | Potency (HeLa) | Potency (Hek293T) | Potency (JEG-3) | Potency (OV90) | Potency (PA-1) | Potency (SKOV3) | Potency (Tov-21-G) | Potency (Tov112D) | activity, negative = cell killing [1, 4] 0.874% | activity, negative = cell killing [1, 7] 4.12% | activity, negative = cell killing [1, 6] -12.1% | Potency (astro)

O=C1O[C@H](CO)[C@@H](O)[C@H](O)[C@H]1O
inactive: Potency (WaGa) | Potency (C33A) | Potency (CAOV3) | Potency (CASKI) | Potency (Es-2) | Potency (HeLa) | Potency (Hek293T) | Potency (JEG-3) | Potency (OV90) | Potency (PA-1) | Potency (SKOV3) | Potency (Tov-21-G) | Potency (Tov112D) | activity, negative = cell killing [1, 4] -6.95% | activity, negative = cell killing [1, 7] 6.72% | activity, negative = cell killing [1, 6] 0.13% | Potency (astro)

NCCNCCNCCNCCN
inactive: activity change, negative = cytotoxicity (WaGa) -2.21% [at 9.22 µM] | activity change, negative = cytotoxicity (C33A) 13.2% [at 11.6 µM] | activity change, negative = cytotoxicity (CAOV3) 11.8% [at 11.6 µM] | activity change, negative = cytotoxicity (CASKI) 1.72% [at 11.6 µM] | activity change, negative = cytotoxicity (Es-2) -5.14% [at 11.6 µM] | activity change, negative = cytotoxicity (HeLa) 8.61% [at 11.6 µM] | activity change, negative = cytotoxicity (Hek293T) -2.17% [at 11.6 µM] | activity change, negative = cytotoxicity (JEG-3) -3.13% [at 11.6 µM] | activity change, negative = cytotoxicity (OV90) 8.86% [at 11.6 µM] | activity change, negative = cytotoxicity (PA-1) 20.4% [at 11.6 µM] | activity change, negative = cytotoxicity (SKOV3) 0% [at 11.6 µM] | activity change, negative = cytotoxicity (Tov-21-G) -0.438% [at 11.6 µM] | activity change, negative = cytotoxicity (Tov112D) 0.19% [at 11.6 µM] | activity, negative = cell killing [1, 4] -23.1% | activity, negative = cell killing [1, 7] -12.1% | activity, negative = cell killing [1, 6] 1.79% | Potency (astro) | max response [2] -1.57% and 1.12% | outcome [3]

CN(C)CCOC(C)(c1ccccc1)c1ccccn1 (stereo not given)
active: Potency ([1]; tumour line A) 15.8 µM
inactive: Potency (WaGa) | Potency (C33A) | Potency (CAOV3) | Potency (CASKI) | Potency (Es-2) | Potency (HeLa) | Potency (Hek293T) | Potency (JEG-3) | Potency (OV90) | Potency (PA-1) | Potency (SKOV3) | Potency (Tov-21-G) | Potency (Tov112D) | activity, negative = cell killing [1, 4] -6.13% | activity, negative = cell killing [1, 7] -4.11% | activity, negative = cell killing [1, 6] -0.022% | Potency (astro) | max response [2] 2.43% | outcome [3]

COc1ccc2cc1Oc1cc3c(cc1OC)CC[N+](C)(C)[C@H]3Cc1ccc(cc1)Oc1c(OC)c(OC)cc3c1[C@@H](C2)[N+](C)(C)CC3
inactive: Potency (WaGa) | Potency (C33A) | Potency (CAOV3) | Potency (CASKI) | Potency (Es-2) | Potency (HeLa) | Potency (Hek293T) | Potency (JEG-3) | Potency (OV90) | Potency (PA-1) | Potency (SKOV3) | Potency (Tov-21-G) | Potency (Tov112D) | activity, negative = cell killing [1, 4] -14.8% | activity, negative = cell killing [1, 7] -5.75% | activity, negative = cell killing [1, 6] -3.48% | Potency (astro)

CCCCC(CC)COC(=O)c1ccccc1O (stereo not given)
inactive: Potency (WaGa) | Potency (C33A) | Potency (CAOV3) | Potency (CASKI) | Potency (Es-2) | Potency (HeLa) | Potency (Hek293T) | Potency (JEG-3) | Potency (OV90) | Potency (PA-1) | Potency (SKOV3) | Potency (Tov-21-G) | Potency (Tov112D) | activity, negative = cell killing [1, 4] -9.83% | activity, negative = cell killing [1, 7] -3.06% | activity, negative = cell killing [1, 6] 2.02% | Potency (astro) | max response [2] 2.15% | outcome [3]

O=C(O)CN1C(=O)c2cccc3cccc(c23)C1=O
inactive: Potency (WaGa) | Potency (C33A) | Potency (CAOV3) | Potency (CASKI) | Potency (Es-2) | Potency (HeLa) | Potency (Hek293T) | Potency (JEG-3) | Potency (OV90) | Potency (PA-1) | Potency (SKOV3) | Potency (Tov-21-G) | Potency (Tov112D) | activity, negative = cell killing [1, 4] -8.91% | activity, negative = cell killing [1, 7] -13.3% | activity, negative = cell killing [1, 5] -27.1% | activity, negative = cell killing [1, 6] -19.2% | Potency (astro)

OCC(O)CN1CCN(c2ccccc2)CC1 (stereo not given)
inactive: Potency (WaGa) | Potency (C33A) | Potency (CAOV3) | Potency (CASKI) | Potency (Es-2) | Potency (HeLa) | Potency (Hek293T) | Potency (JEG-3) | Potency (OV90) | Potency (PA-1) | Potency (SKOV3) | Potency (Tov-21-G) | Potency (Tov112D) | activity, negative = cell killing [1, 4] -18.5% | activity, negative = cell killing [1, 7] -7.12% | activity, negative = cell killing [1, 6] -25.1% | Potency (astro)

CC12CCC(CC1)C(C)(C)O2
inactive: Potency (WaGa) | Potency (C33A) | Potency (CAOV3) | Potency (CASKI) | Potency (Es-2) | Potency (HeLa) | Potency (Hek293T) | Potency (JEG-3) | Potency (OV90) | Potency (PA-1) | Potency (SKOV3) | Potency (Tov-21-G) | Potency (Tov112D) | activity, negative = cell killing [1, 4] -7.94% | activity, negative = cell killing [1, 7] 5.35% | activity, negative = cell killing [1, 6] -12.5% | Potency (astro) | max response [2] 2.12% | outcome [3]

c1ccc2c(CC3=NCCN3)cccc2c1
inactive: Potency (WaGa) | Potency (C33A) | Potency (CAOV3) | Potency (CASKI) | Potency (Es-2) | Potency (HeLa) | Potency (Hek293T) | Potency (JEG-3) | Potency (OV90) | Potency (PA-1) | Potency (SKOV3) | Potency (Tov-21-G) | Potency (Tov112D) | activity, negative = cell killing [1, 7] -11.3% and -15.4% | activity, negative = cell killing [1, 6] -1.52% and -0.846% and -3.97% | Potency (astro)

CC(C)(C)C(=O)NCCCC(=O)O
inactive: Potency (WaGa) | Potency (C33A) | Potency (CAOV3) | Potency (CASKI) | Potency (Es-2) | Potency (HeLa) | Potency (Hek293T) | Potency (JEG-3) | Potency (OV90) | Potency (PA-1) | Potency (SKOV3) | Potency (Tov-21-G) | Potency (Tov112D) | activity, negative = cell killing [1, 4] -17.2% | activity, negative = cell killing [1, 7] -2.84% | activity, negative = cell killing [1, 6] -20.2% | Potency (astro)
